T1: UNK ZnF1-3 (human, UniProt Q9C0B0 31-174)
T1 sequence: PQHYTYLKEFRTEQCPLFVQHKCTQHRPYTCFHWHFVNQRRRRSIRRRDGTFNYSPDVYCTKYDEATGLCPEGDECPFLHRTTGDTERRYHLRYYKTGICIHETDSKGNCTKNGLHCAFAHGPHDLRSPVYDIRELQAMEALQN

B1: 117841126_117842589_621_3pUTR_ENSMUSG00000033326_ENSMUST00000106406|mouse|control|control (ssRNA)
RNA: GGGAGUUCUACAGUCCGACGAUCCUUCUCCACCAGGUCCAGGAUGGUCUUCAGCCGGCCGAUAUUCCACUCAUCAACGUGCUGUUCAUAGAGAGUACCAUUCACGUCUGCUCCAUAGAUGGGAGGAUUGAAUGUGAGGUUUUUCAACAGAGGAUUGAGCAUCA
B2: chr2:166765161:166765162:+_ENSMUSG00000002718_ENSMUST00000002790|mus_hu|motif|central (ssRNA)
RNA: GGGAGUUCUACAGUCCGACGAUCGGAUAAACAUAUUGCUUCAAACAUGUAGUGAUUAAAGUGAGGUUUGCUUGGGUUCUUACGGACAGCUAAUAGCUUCUGUGUAAGCUGAGUGAUGAGAGUAGGGAUGUAGGGGAUUAUGGCCAACAGAGGAUUGAGCAUCA
B3: chr16:45382771:45382772:-_ENSMUSG00000022661_ENSMUST00000163230|mus_mus|mus_mus_mus_hu_True|28_48 (ssRNA)
RNA: GGGAGUUCUACAGUCCGACGAUCCUGGGUCAUGUUAUAAGACAAAUGGACAGGGAGGGCAUGCUUCUCAAAAAAUGUGAGCUAUUGACUAAGACUAACAAUAUUUACUAAGUGCUAAAAAUAAGUUAAAUGAAUAAGUUAAGACAACAGAGGAUUGAGCAUCA
B4: chr16:8858281:8858282:+_ENSMUSG00000022507_ENSMUST00000023150|mus_mus|FALSE|FALSE (ssRNA)
RNA: GGGAGUUCUACAGUCCGACGAUCCUCAUGAGGUGAGGAGGUGCUACAUAUUGAAUGCAAUGGAAAAAAGUAACCAGUGCUAAAGUUUUUAAAAAGUUUAAUGGAGCCAAUAAUUCGGCAUAUAAAUUGUGUUCUGGCAGACAUCAACAGAGGAUUGAGCAUCA
B5: chr16:45382771:45382772:-_ENSMUSG00000022661_ENSMUST00000163230|mus_mus|mus_mus_mus_hu_True|28_38 (ssRNA)
RNA: B3 RNA with A87U, U105G, A106C
B6: chr16:8858281:8858282:+_ENSMUSG00000022507_ENSMUST00000023150|mus_mus|motif|central (ssRNA)
RNA: B4 RNA with U80G, A81G
B7: chr16:45382771:45382772:-_ENSMUSG00000022661_ENSMUST00000163230|mus_mus|mus_mus_mus_hu_True|28_108 (ssRNA)
RNA: B3 RNA with G27A, C30G, A31U, G33A, A36G, A87U
B8: chr5:128440902:128440903:+_ENSG00000066583_ENST00000173527|hu_mus|hu_hu_hu_mus_True|38_48 (ssRNA)
RNA: GGGAGUUCUACAGUCCGACGAUCUUGAACGGUGCUGCCAAGUCCUUUGGGGUAUUGUUCCGUUAUGAUAACUGGAAUCCCUAAGAUCCGGGCCCCUUGCAACAAUCUCUGUCCCACACUAAUGAUGUCCCCAAAGUAUUUGAUCAACAGAGGAUUGAGCAUCA
B9: chr3:133545784:133545785:-_ENSG00000154917_ENST00000285208|hu_mus|motif|central (ssRNA)
RNA: GGGAGUUCUACAGUCCGACGAUCGAGGAUGUGAGUGUGUGUAUGUGUGCGCGCGAAGGGUGUAUACACAAGUCUAUCUCGGUGUAUAAUUAUGUACACACAUAUAAAAACUAAACACGUGACGUUUCGAUUAUGCUCGUACAUCAACAGAGGAUUGAGCAUCA
B10: chr1:39494564:39494565:+_ENSG00000168653_ENST00000372967|hu_hu|motif|central (ssRNA)
RNA: GGGAGUUCUACAGUCCGACGAUCACCUGCACGUCUCAUCGUUUUCUGCCGAAGCAAACACUCUACGAAAUCAUCAUAUUCGGUCUUGCACUCUUUCUCUGCCCGAGUAUAACCGAUUCCAUGUGCACAUUCUAUCCAUUCUUUCAACAGAGGAUUGAGCAUCA
B11: 121693014_121693134_369_3pUTR_ENSMUSG00000060227_ENSMUST00000078752|mouse|control|control (ssRNA)
RNA: GGGAGUUCUACAGUCCGACGAUCUUCUCCAAGCGCCCGCGGGCCACCUCGGUGCGCUGGACCUGGCCCUGCAGCUCGGCCACCUCCUCCUGAAGCAGAACGUGGCGGGAGGAGAUGCUCCAGUAGUUGAAGGCAAGGACGACGCAACAGAGGAUUGAGCAUCA
B12: chr19:47610742:47610743:-_ENSMUSG00000042694_ENSMUST00000049369|mus_hu|FALSE|FALSE (ssRNA)
RNA: GGGAGUUCUACAGUCCGACGAUCUGGCACCUGGCGGGACUCCUUCAUGUCCAGGAUAUCCCUGAUGUAGAGUUUUGCAAAGGCUAGAAACACAGGAUCCAAACCCCACAAGAGGGAAGGGGUCUCCUCUUCACACCGGCUGGACAACAGAGGAUUGAGCAUCA
B13: chr16:94646735:94646736:+_ENSMUSG00000040785_ENSMUST00000117648|mus_mus|motif|central (ssRNA)
RNA: GGGAGUUCUACAGUCCGACGAUCUGUUUUUAACUUUUUCCAGCAGUUCAUAUGAAAUUCUACCUUACAGUAUUGGCAACAGCGGAUUCGUAUAAAACCCUUAAAGUCUGGAUCAGUUAAGUAAAUCUGAAUUUUAGAAUAUCCCAACAGAGGAUUGAGCAUCA
B14: chr6:145182920:145182921:-_ENSMUSG00000030265_ENSMUST00000032399|mus_hu|motif|central (ssRNA)
RNA: GGGAGUUCUACAGUCCGACGAUCCUCCUCUUGACCUGCUGUGUCGAGAAUAUCCAAGAGACAGGUUUCUCCAUCAAUUACGGCUUGCUUCCUGUAGGAAUCCUCUAUUGUUGGAUCAUAUUCGUCCACAAAAUGAUUCUGAAUCAACAGAGGAUUGAGCAUCA
B15: chr7:75932113:75932114:+_ENSG00000106211_ENST00000248553|hu_mus|FALSE|FALSE (ssRNA)
RNA: GGGAGUUCUACAGUCCGACGAUCCUGCGACCACUCAUCGGGCAACCGGGGCACCCCGAAAGCUUGAUCGAAGAGGCGGCUGUGUGCAGGGUACCAGUCCCGGAAUGGUUCCCAGCUCGGGCUCCGCAGCAGCGAGAAGGGCACCAACAGAGGAUUGAGCAUCA
B16: chr16:45382771:45382772:-_ENSMUSG00000022661_ENSMUST00000163230|mus_mus|mus_mus_mus_hu_True|28_78 (ssRNA)
RNA: B3 RNA with G57A, C66U, A87U
B17: chr16:45382771:45382772:-_ENSMUSG00000022661_ENSMUST00000163230|mus_mus|mus_mus_mus_hu_True|18_28 (ssRNA)
RNA: B3 RNA with A87U, A117U, U121A, A123U, G124A, U125A, U126G
B18: chr16:45382771:45382772:-_ENSMUSG00000022661_ENSMUST00000163230|mus_mus|mus_mus_mus_hu_True|28_68 (ssRNA)
RNA: B3 RNA with C68G, A69U, A73G, A87U
B19: chr16:45382771:45382772:-_ENSMUSG00000022661_ENSMUST00000163230|mus_mus|mus_mus_mus_hu_True|28_88 (ssRNA)
RNA: B3 RNA with C50U, A87U
B20: chr1:225611761:225611762:-_ENSG00000143815_ENST00000272163|hu_mus|hu_hu_hu_mus_True|78_108 (ssRNA)
RNA: GGGAGUUCUACAGUCCGACGAUCCCAGGCCAUCGACCUCUGACCACUUCACCCUCAGCAAAUUUCCUACUUGGCAUUUUCUAAAAUUAGUCUGGCCGCGCUCCGGCGGGAACUCCAGCCACUCCAGGACAGUCACCAGCAGCCCAACAGAGGAUUGAGCAUCA
B21: 71781198_71781318_2220_CDS_ENSMUSG00000008305_ENSMUST00000030095|mouse|control|control (ssRNA)
RNA: GGGAGUUCUACAGUCCGACGAUCCACGCAGCUCUCGUGGAGGUGCAGCUGGUACUUGUCAGGCUUGUUCACAUGCAGAACUUCCACGUUGCUGCUUUCCAUGCCCACAGCAAGCCACUCCCCAGUUGGGCAAUAUCCCAAAGACAACAGAGGAUUGAGCAUCA
B22: chr3:57561382:57561383:-_ENSG00000168374_ENST00000303436|hu_hu|FALSE|FALSE (ssRNA)
RNA: GGGAGUUCUACAGUCCGACGAUCUAGCAGCACUGCAUCUCUCAAUUCAUCUACCAGAAGCAUUUUCUGCAGCUCAUCUGCUACUUCCUGAAUUCUUUCACGAUCGUUGCUAUCUACCACAAAAAUAAGACCCUGGGUAUUCUGCAACAGAGGAUUGAGCAUCA

Where a chain is given by its changes, count along the chain named. Over roughly 24,000 sequences, “enrichment r” has its median near 0.99; the highest 2% begin near 3.7. Many of the other results were omitted from the sample, so the highest values are more common in it than they were.

The target in the assay is T1, UNK ZnF1-3. The experiment in a line: nsRBNS (natural sequence RNA bind-n-seq); RBNS binding buffer (assumed for nsRBNS): 25 mM Tris pH 7.5, 150 mM KCl, 3 mM MgCl2, 0.01% Triton X-100, 500 ug/ml BSA, 20 U/ml SUPERase-In, 4 C; UNK is unkempt and MSI1 is Musashi-1; names of the RNAs are library labels; protein concentration not given here; high values mean tight binding.
For B1, the binding signal amounted to 1.09 enrichment R.

Take B2: the binding signal is 1.62 enrichment R.

B3: the binding signal was 7.16 enrichment R. Then B4, with 5.62 enrichment R; and B5, with 12.5 enrichment R; and B6, with 3.41 enrichment R.

Take B7: the binding signal turned out to be 10.2 enrichment R. On to B8, for which the binding signal was found to be 0.772 enrichment R. With B9, the binding signal was determined as 1.66 enrichment R. Then B10, with 0.521 enrichment R; and B11, with 0.777 enrichment R. The molecule B12 gave a binding signal of 0.707 enrichment R.

As for B13, the binding signal came to 1.03 enrichment R. Molecule B14 yielded a binding signal of 0.665 enrichment R. Then B15, with 1.04 enrichment R. Consider B16, for which the binding signal was 12.8 enrichment R. For B17 the value was 9.98 enrichment R.

The molecule B18 registered a binding signal of 6.96 enrichment R. The molecule B19 returned a binding signal of 5.11 enrichment R.

As to B20, the binding signal is 1.33 enrichment R. B21: the binding signal was 0.78 enrichment R.

On to B22, for which the binding signal is 0.947 enrichment R.

These data come from publication PMC12136788.
